Test in all cases: NCI-60 one-dose screen, 48 h (100 = growth as untreated, 0 = no growth, -100 = all killed)
Common to all, as to conditions: 10 µM unless noted

Test [1] relates to NCI-H23 lung.
For test [2], the system named is NCI-H322M lung.
The subject of test [3] is HOP-62 NSCLC.
The test system of test [4] is NCI-H460 lung.
Test [5] has as its system HOP-92 NSCLC.
In test [6] the test system is NCI-H522 lung.
The subject of test [7] is A549/ATCC NSCLC.
Test [8] relates to 786-0 renal.
The test system of test [9] is COLO 205 colon.
The subject of test [10] is DU-145 prostate.
Test [11] relates to K-562 leukemia.
The subject of test [12] is MALME-3M melanoma.
The test system of test [13] is MDA-MB-231 breast.
Test [14] relates to RXF 393 renal.
The subject of test [15] is SF-268 CNS.
Test [16] deals with SF-295 CNS.
Test [17] deals with SF-539 CNS.
In test [18] the test system is UACC-257 melanoma.
The test system of test [19] is M14 melanoma.
Test [20] deals with HCT-15 colon.

Compounds without any hit were thinned out: in the full panel of roughly 83,000, 20% have a hit.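 Note: values are percent growth. 100 is the growth of untreated cells, values between 100 and 0 indicate rising inhibition; between -100 and 0 indicates cell death.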 Values without a mark were called inactive. The source made the active and inactive calls. The calls were made as follows: active = growth percent below 10; inactive = the rest.

For `CC(C)CCNCC(O)Cn1c2ccccc2c2ccccc21` (stereo not given), the growth is 25.4% in [1]; 30.7% in test [2]; 18.1% in test [3]; 1.52% (active) in test [4]; -13.7% (active) in test [5]; 20.3% in test [6]. For the same compound, the growth in [7] was 11.9%; in [8], 25.2%; in test [9], 2.79% (active); in [10], 9.71% (active); in test [11] it was 1.84% (active); in test [12], -12.3% (active). Further, the growth in [13] is 41.6%; in [14], 8.43% (active); in test [15], 30.7%; in test [16] it was -40% (active); in test [17], 16.1%; in test [18], 1.45% (active). For the same compound, the growth is 11.8% in test [19] and 14.9% in test [20].
For `COc1cc2nc(-c3cccc4cccnc34)nc(NC3CCN(Cc4ccccc4)CC3)c2cc1OC`, the growth was -72.2% (active) in test [1]; -71.3% (active) in [2]; -73.9% (active) in test [3]; -73.6% (active) in [4]; -73.2% (active) in test [5]; -52.1% (active) in test [6]. For the same compound, the growth in [7] was -72.7% (active); in [8] it was -71.4% (active); in test [9] it was -75.5% (active); in test [10] it was -93.6% (active); in test [11] it was -49.4% (active); in test [12], -76.6% (active). The growth in test [13] is -89.5% (active); in test [14], -79.8% (active); in test [15] it was -68.8% (active); in test [16] it was -87.2% (active); in test [17], -86.6% (active); in test [18], -62.4% (active). The growth was -80% (active) in test [19] and -80.9% (active) in [20].
For `COC(=O)/C(CCC=C(C)C)=C1\[C@@H](OC(C)=O)C[C@@]2(C)[C@H]1C[C@@H](O)[C@H]1[C@@]3(C)CC[C@H](NCCCNCCCCNCCCN)[C@@H](C)[C@@H]3CC[C@@]12C`, the growth is 61.4% in test [1]; 67.9% in test [2]; 52.1% in test [3]; 19.4% in test [4]; 52.6% in test [5]; 93.7% in test [6]. The growth in [7] was 62.1%; in test [8] it was 44.8%; in [9] it was 21.6%; in test [10], 70.5%; in test [11], 33.4%; in test [12], 47.2%. Besides, the growth in test [13] is 56%; in [14], 75.8%; in test [15], 81.3%; in test [16], 41.9%; in test [17] it was 66%; in test [18], 91.9%. In addition, the growth is 40% in [19] and 76.8% in test [20].
As for `COc1c(B(O)O)cccc1-c1nc2ccc3n[nH]c(F)c3c2c2c1CCCC2`, the growth in [1] was 92.9%; in test [2], 92.6%; in test [3], 66.3%; in [4], 47.2%; in test [5], 78.6%; in test [6], 59.4%. The growth in [7] was 66%; in test [8], 69.5%; in test [9], 93.2%; in test [10], 77.7%; in test [11], 92.9%; in [12], 119%. The growth was 28.9% in test [13]; 24.1% in [14]; 50.5% in test [15]; 80% in [16]; 25.1% in test [17]; 121% in [18]. The growth in test [19] is 104%; in test [20], 85.3%.
Turning to `CCCSC1=NC2C(N(CC)C(=O)N2CC)N1/N=C/C=C/c1ccccc1[N+](=O)[O-]` (stereo not given), the growth in [1] was 46.5%; in test [2] it was 57.5%; in test [3], 49.8%; in test [4] it was 5.1% (active); in [5] it was 102%; in test [6], 0.595% (active). Also, the growth in [7] was 35.8%; in test [8] it was 33.4%; in [9], 0.744% (active); in test [10], 19.8%; in [11], 8.86% (active); in test [12], 74.3%. The growth in test [13] was 22.6%; in test [14], 0.465% (active); in test [15], 48.1%; in test [16], 12.9%; in test [17] it was -11.9% (active); in test [18], 70.8%. For the same compound, the growth in test [19] was 1.77% (active); in test [20] it was 16.1%.
Regarding `O=C(N=Nc1c(O)[nH]c2ccccc12)c1oc2ccccc2c1CN1CCN(c2ccccc2)CC1`, the growth in [1] is -0.112% (active); in [2] it was 33.2%; in test [3], 7.31% (active); in [4], -65.3% (active); in test [5], -12% (active); in test [6], 20.4%. Further, the growth was -13.5% (active) in [7]; -83.2% (active) in test [8]; 12.7% in test [9]; -34.2% (active) in test [10]; 16.5% in test [11]; -64.6% (active) in [12]. The growth in [13] was 24.6%; in [14], -67.6% (active); in test [15], 10.8%; in test [16] it was 13%; in test [17], 8.4% (active); in test [18], 20.1%. Also, the growth was -8.59% (active) in test [19] and -8.29% (active) in test [20].
On to `CCOc1cc(Cl)c(C(C)NC(=O)c2cccc(OC)c2)cc1OCC` (stereo not given), for which the growth in [1] is 4.89% (active); in [2], 127%; in test [3] it was -11.2% (active); in [4] it was 13.6%; in test [5], -46.3% (active); in [6], -76.1% (active). For the same compound, the growth was 17.3% in test [7]; -74.9% (active) in test [8]; -84.8% (active) in test [9]; -21.7% (active) in [10]; -25.7% (active) in test [11]; -70.4% (active) in test [12]. Besides, the growth was -7.72% (active) in test [13]; -95.8% (active) in [14]; 11.3% in test [15]; 111% in test [16]; 7.13% (active) in [17]; -70.3% (active) in [18]. The growth is -46.4% (active) in test [19] and 3.34% (active) in test [20].

Source of the values: PubChem BioAssay (NCI).
